# Screening results (PubChem)
# CYP2C9 inh = blockers of cytochrome P450 2C9 activity – biochemical, luminescence, ADME assay, primary screen; P11712; CYP2C9 Supersomes, luciferin-H conversion; inhibition, % at 5 µM; actives 20% (n = 96,000);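 active means blocking of liver enzyme CYP2C9 beyond about 50% at 5 µM, limit read from the data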
# sEH inhibitor = soluble epoxide hydrolase inhibitors, primary screen, biochemical, human sEH. Bifunctional epoxide hydrolase 2 (Homo sapiens), P34913. recombinant human sEH enzymatic activity assay. inhibition, % at 2 µM. actives 0.34% (n = 91,000). AID 707, 2007; in the data active means inhibition above about 80%
# CYP2C9 activ = human CYP2C9 activators, primary screen, biochemical, luminescence. Cytochrome P450 2C9 (Homo sapiens), P11712. recombinant CYP2C9, luciferin-H conversion; stronger effect = higher value; factor 1 = untreated enzyme, 0 = blocked. activation factor at 5 µM. actives 1.4% (n = 96,000);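 active means activation factor of 2 or more for CYP2C9 at a 5 µM dose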;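 further: 0 = sulfaphenazole-blocked wells and 1 = vehicle-only wells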
# CYP2C19 activ = human CYP2C19 activators, primary screen, biochemical, luminescence; Cytochrome P450 2C19 (Homo sapiens), P33261; recombinant CYP2C19, luciferin-H EGE luminescence; stronger effect = higher value; 0 = fully inhibited enzyme, 1 = untreated enzyme; activation factor at 5 µM; 96,000 tested, under 10 active;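 active means activation factor of at least 2 at 5 µM in the primary screen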;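 further: 0 = wells with 2.5 mM tranylcypromine and 1 = vehicle-only wells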
# Target sequence (P33261 whole entry, looked up): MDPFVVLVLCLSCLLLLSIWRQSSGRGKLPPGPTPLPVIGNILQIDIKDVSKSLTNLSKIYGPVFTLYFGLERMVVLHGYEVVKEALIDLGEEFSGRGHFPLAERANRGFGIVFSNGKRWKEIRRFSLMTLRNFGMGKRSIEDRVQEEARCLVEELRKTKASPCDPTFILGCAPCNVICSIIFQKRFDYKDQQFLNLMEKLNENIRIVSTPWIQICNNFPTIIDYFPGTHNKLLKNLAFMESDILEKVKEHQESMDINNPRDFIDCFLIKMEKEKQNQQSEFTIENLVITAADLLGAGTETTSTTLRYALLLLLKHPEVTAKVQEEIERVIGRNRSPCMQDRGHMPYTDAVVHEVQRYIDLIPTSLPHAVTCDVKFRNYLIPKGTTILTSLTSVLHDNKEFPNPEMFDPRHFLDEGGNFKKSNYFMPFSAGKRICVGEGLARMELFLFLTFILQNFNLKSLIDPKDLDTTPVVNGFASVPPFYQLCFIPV
# CYP2C19 inhib = blockers of cytochrome P450 2C19 activity – biochemical, luminescence, ADME assay, primary screen | CYP2C19 Supersomes, luciferin-H EGE luminescence, 30 min | inhibition, % at 5 µM | actives 21% (n = 96,000) | P33261;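 active means CYP2C19 inhibition above a set limit at 5 µM in the primary screen, cut at about 50% in these data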;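 further: plate controls were negative control wells for no effect and 2.5 mM tranylcypromine positive control for full effect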
# sEH activator = soluble epoxide hydrolase activators, primary screen, biochemical, human sEH | AID 717, 2007 | Bifunctional epoxide hydrolase 2 (Homo sapiens), P34913 | purified human sEH enzymatic activity, activator screen | activation, % at 2 µM | actives 0.04% (n = 91,000); in the data active means activation above about 37%
# Numbers without * were called inactive; nt = no result given. A selection: hits, their analogues and other compounds. The true share with any hit is near 27%.
SMILES,CYP2C9 inh,sEH inhibitor,CYP2C9 activ,CYP2C19 activ,CYP2C19 inhib,sEH activator
CCOC(=O)c1[nH]c(COC(=O)c2ccccc2NC(=O)c2ccco2)c(C(=O)OCC)c1C,88*,-1,0.1,0.5,50,2
CCCCNC(=S)NNC(=O)c1cccnc1,nt,1,nt,nt,nt,2
Cc1noc(C)c1COc1cccc(C(=O)N2CCN(C/C=C/c3ccccc3)CC2)c1,88*,4,0.1,0.1,90*,-6
COc1ccc(N=C2C(=O)Nc3c(C)cccc32)cc1,5,-5,0.9,1,-2,2
COc1ccc(NC2c3ccccc3C(=O)N2Cc2ccco2)cc1OC (stereo not drawn),33,nt,0.7,0.4,64*,nt
Cc1ccc2nsnc2c1N(S(C)(=O)=O)S(C)(=O)=O,21,nt,0.8,0.4,63*,nt
Cc1cc(C)c(NC2=CC(=O)CC(C)(C)C2)c(C#N)c1,14,11,0.9,1,4,-10
Cc1ccc(F)cc1NC(=O)C1CCN(c2cnccn2)CC1,5,-15,1,0.6,44,13
O=C(CN1C(=O)COc2ccccc21)Nc1ccc2c(c1)OCCO2,33,nt,0.7,0.4,57*,nt
O=C(Nn1c(-c2ccc(F)cc2)nc2ccccc2c1=O)C1CCCCC1,64*,-12,0.4,0.5,45,11
CC1C/C(=N/NC(=O)c2cccc(F)c2)c2ccc(O)cc2C1 (stereo not drawn),-60,25,1.6,0.5,51*,-25
CCOC(=O)c1cc(C)n(Cc2ccc(OCC)c(OC)c2)c1C,59*,-7,0.4,0.8,15,9
N#CCCn1c(SCC(=O)N2CCN(S(=O)(=O)c3ccccc3)CC2)nc2ccccc21,10,11,0.9,1,-4,-8
O=C(CSc1nc2ccccc2c(=O)n1NC(=O)c1ccccc1)c1ccccc1,86*,-6,0.1,0.7,33,9
O=C(NCCN1CCCCC1)/C(=N\O)c1ccccc1,-7,7,1.1,1,1,-4
O=C(/C=C/c1c(Cl)cccc1Cl)Nc1ccncc1,93*,7,0.1,0.1,94*,-6
O=C1CCCc2nn(-c3ccccc3)c(-c3ccncc3)c21,18,nt,0.8,0.9,7,nt
CCCCn1c(C(C)NC(=O)COC)nc2ccccc21 (stereo not drawn),nt,15,nt,nt,nt,-17
CCOC(=O)c1cnc(SC)nc1Oc1cccc(NS(=O)(=O)c2ccc(C)cc2)c1,81*,-10,0.2,0.8,18,10
COc1cc(N/C=C(\C(C)=O)c2ccccc2)cc(OC)c1,86*,1,0.1,0.3,72*,2
Oc1ccccc1N=Nc1nc(-c2ccccc2)c(-c2ccccc2)[nH]1,54*,11,0.5,0.8,24,-10
CC1=C(C#N)C(NC(=O)C2CC2)(C(F)(F)F)C(=O)N1 (stereo not drawn),-16,-1,1.2,1.2,-16,3
O=C(NCC1CCCO1)c1ccc(NC(=O)C2C3C=CC(C3)C2C(=O)O)cc1 (stereo not drawn),8,-9,0.9,1,1,11
O=C1OCCC1Sc1nnc(-c2ccc(O)cc2)o1 (stereo not drawn),-18,2,1.2,0.6,42,-3
COc1ccc(CCCc2nnc(SCC(=O)Nc3nccs3)n2C)cc1C,-31,11,1.3,0.4,59*,-9
SMILES,CYP2C9 inh,sEH inhibitor,CYP2C9 activ,CYP2C19 activ,CYP2C19 inhib,sEH activator
NC(=O)Nc1ccc(F)cc1,-3,1,1,1,-3,-2
CCOC(=O)C(C)Sc1nc2ccccc2c(=O)n1CC (stereo not drawn),63*,10,0.4,0.2,77*,-7
COCCn1c(N2CCN(c3ccc(OC)cc3)CC2)nc2c1c(=O)[nH]c(=O)n2C,42,8,0.6,0.4,61*,-8
CCn1cc([N+](=O)[O-])c(C(=O)Nc2ccc(Br)cn2)n1,28,-1,0.7,0.2,82*,2
O=C(NC1CCCCCC1)C1CC(=O)N(Cc2ccccc2)C1 (stereo not drawn),-48,25,1.5,0.6,38,-24
CC(=O)c1c(C)nn(CC(O)Cn2c3c(c4cc(C)ccc42)CCCC3=O)c1C (stereo not drawn),67*,-4,0.3,0.5,54*,3
CC(=O)c1ccc(NS(=O)(=O)c2ccc(C)cc2)cc1,80*,2,0.2,0.2,80*,1
CCOC(=O)c1cc2sccc2n1CC(=O)Nc1ccc2c(c1)OCCO2,18,-17,0.8,1.1,-6,21
Cc1ccccc1OCC(=O)Nc1sc(C(=O)Nc2cccc(C)c2C)c(C)c1C#N,27,-9,0.7,0.9,12,10
CCOC(=O)c1[nH]c(C)c(C(=O)Nc2ccc(C)c(Cl)c2)c1C,nt,11,nt,nt,nt,-11
CCCCOc1ccc(S(=O)(=O)NCc2csc(C)n2)cc1,30,0,0.7,0.6,41,4
NC(=S)NNC(=O)c1ccccc1,3,-3,1,1.1,-7,4
Cc1cccc(-n2nnnc2SCC(=O)c2cc(C)n(CC3CCCO3)c2C)c1 (stereo not drawn),-63,nt,1.6,0.1,90*,nt
O=C(NCc1ccccn1)c1coc(=O)c(Br)c1,20,-16,0.8,0.9,14,16
COc1cccc(C2=NOC(C(=O)Nc3ccccc3SC)C2)c1 (stereo not drawn),-147,2,2.5*,0.4,63*,0
CN(C(=S)NC1=CCS(=O)(=O)C1)C1CCCCC1,0,24,1,0.8,21,-24
CCN(CC)/C(=N/S(=O)(=O)c1ccc(C)cc1)c1ccccc1,19,-4,0.8,0.4,57*,3
COC(=O)C1=C(COc2ccc(F)cc2)NC(=O)NC1c1ccc(C)cc1C (stereo not drawn),-2,3,1,1,2,-2
COc1ccc(N(CC(=O)N2CCc3ccccc3C2)S(=O)(=O)c2c(C)nn(C)c2C)cc1,64*,-7,0.4,0.1,91*,4
COc1ccc(N(CC(=O)NCc2ccco2)S(C)(=O)=O)cc1,19,3,0.8,0.5,46,-3
COC(=O)c1ccsc1NC(=O)CN1CCN(Cc2ccc3c(c2)OCO3)CC1,56*,-3,0.4,0.5,46,6
